# Bioassay records: PubChem BioAssay, National Center for Advancing Translational Sciences (NCATS)
# JMJD2A Tudor inh = inhibitors of human JMJD2A Tudor domain. O75164. AlphaScreen JMJD2A-Tudor / H3K4me3 peptide binding. Potency, µM (series often up to 114 µM), inactives show top-dose activity change, negative = inhibition, hits mostly inhibitors. 390,000 compounds, 4.4% hits. AID 504339; note: % is set by controls: 0 for no effect and ±100 for the full control effect; nearly all actives have a fitted effect of over 50% in size
# BAZ2B inh = blocks human BAZ2B. AlphaScreen BAZ2B-H3K14Ac peptide displacement. Potency, µM (series often up to 114 µM), without a hit: at the highest dose activity change, negative = inhibition, hits mostly inhibitors. 360,000 compounds, 4.4% hits; note: % is set by controls: 0 for no effect and ±100 for the full control effect; nearly all actives have a fitted effect of over 60% in size
#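 Compounds, titrated to a top concentration of 110 uM, were incubated 30 min at room temperature with preformed BAZ2B/acetyl-K14 H3 peptide complex (50 nM each). Proximity signal was measured by AlphaScreen after 20 min with beads.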
# HP1b chromo inh = HP1-beta chromodomain-methylated histone interaction inhibition; Potency, µM (doses to about 114 µM), for the others: at the highest dose activity change, negative = inhibition, most hits filed as inhibitors; 390,000 compounds, 0.56% hits; P83916; AlphaScreen HP1-beta / biotin-H3K9me3 peptide binding; note: nearly all actives have a fitted effect of over 70% in size
# Target sequence (P83916 whole entry, looked up): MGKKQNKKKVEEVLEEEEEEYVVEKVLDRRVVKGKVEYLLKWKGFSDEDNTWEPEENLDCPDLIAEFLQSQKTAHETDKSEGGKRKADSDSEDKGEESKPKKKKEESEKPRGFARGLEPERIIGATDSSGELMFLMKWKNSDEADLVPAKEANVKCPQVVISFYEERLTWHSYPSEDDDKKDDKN
#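 Compound inhibition of the preformed complex between 50 nM HP1-beta and 50 nM biotinylated H3K9me3 peptide was read by AlphaScreen. Buffer was PBS pH 7.4 with 0.01% Tween-20. Incubations ran 30 min at room temperature, with 10 ug/mL donor/acceptor beads.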
# L3MBTL1 inh = inhibitors of human L3MBTL1. AlphaScreen L3MBTL1–H3K9me1 peptide binding. Q9Y468. 230,000 compounds, 0.66% hits. Potency, µM (series often up to 57.1 µM), for the others: at the highest dose activity, negative = inhibition, most hits filed as inhibitors. AID 485360; note: % is set by controls: 0 for no effect and ±100 for the full control effect; nearly all actives have a fitted effect of over 60% in size
#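 Read-out is AlphaScreen signal from streptavidin donor and nickel chelate acceptor beads (10 ug/mL final each) bridging L3MBTL1 (50 nM) and biotinylated K9-monomethylated H3(1-15) peptide (75 nM), after 30 min compound exposure at room temperature.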
# G9a block = G9a (human) methyltransferase inhibition | G9a H3K9 monomethylation, AlphaScreen, 2 h | Potency, µM (titrated, usually from 102 µM), without a hit: at the top dose activity, negative = inhibition, most hits filed as inhibitors | 350,000 compounds, 8.8% hits; note: % is set by controls: 0 for no effect and ±100 for the full control effect; nearly all actives have a fitted effect of over 75% in size
# Target sequence (Q96KQ7 913-1193 limits assumed): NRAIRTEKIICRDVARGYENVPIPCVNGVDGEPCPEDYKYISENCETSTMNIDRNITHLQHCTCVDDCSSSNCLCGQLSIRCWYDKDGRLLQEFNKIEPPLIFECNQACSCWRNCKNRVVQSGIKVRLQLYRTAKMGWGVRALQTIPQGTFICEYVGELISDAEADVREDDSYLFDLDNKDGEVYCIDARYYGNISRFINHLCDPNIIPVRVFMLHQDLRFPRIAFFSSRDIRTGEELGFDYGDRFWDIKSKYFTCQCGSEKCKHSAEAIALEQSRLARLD
#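 Step 1: enzyme (final 20 nM) with compound, 15 min RT. Step 2: substrate peptide 500 nM and SAM 20 uM, 2 h RT. Step 3: anti-H3K9me1 antibody and AlphaScreen beads, 10 min, then plate read.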
# The depositor's hits bear a star; ? = inconclusive; / = no result given; [ ] = remark or other dose. Most compounds without a hit are left out; they make up all but 11% or so of the library. Calls come from the whole dose curve; as a rule, active = well fitted inhibition curve with a large enough effect; inconclusive = small, poorly fitted or top-dose-only effect; inactive = no such curve, though single readings can be large or run the other way. Potency is the fitted concentration of half-maximal effect.
SMILES,JMJD2A Tudor inh,BAZ2B inh,HP1b chromo inh,L3MBTL1 inh,G9a block
COc1ccc(C(=O)Nc2ccc3nc(SCC(=O)N(C)c4ccccc4)sc3c2)cc1,-6%,2%,62%,/,17%[59 µM]
COC(=O)CCC(=O)OC1(C)C(=O)C2=CN(C3CCCC3)C(c3ccc(OC)cc3)=CC2=C(Br)C1=O (configuration not stated),56µM*,45µM*,?,/,1%[12.7 µM]
CCOc1ccccc1CNC(=O)c1ccc(NC(=O)C2=C(C)OCCS2)cc1,-34%,?,29%,/,32µM*
CC(=O)Nc1ccc(S(=O)(=O)Nc2ccc(C)c(C)c2)cc1,-5%,/,/,/,/
COc1cc(NC(=O)C(OC(=O)CNC(=O)c2ccccc2)c2ccccc2)cc(OC)c1 (configuration not stated),-12%,/,/,/,/
CCCCNC(=O)NC1(C(F)(F)F)Oc2ccccc2O1,-20%,41%,27%,/,?
CCOc1ccc(CCNC(=O)Cn2ncn3c(cc4ccccc43)c2=O)cc1OCC,2%,3%,23%,/,0%[59 µM]
CN(CC(=O)Nc1ccc(F)cc1)CC(=O)N1CCc2ccccc21,-9%,3%,30%,4%,56µM*
CCCC(=O)Nc1ccc(C(=O)NNC(=O)c2ccccc2Br)cc1,-7%,10%[57.1 µM],7%,2%,22µM*
O=C(NNc1cc(Cl)ccc1Cl)c1cccs1,-12%,17%,19%,-19%,56µM*
O=C(CN1CCOCC1)N(c1ccccc1)c1ccc2ccccc2c1,-22%,-27%,47%,3%,50µM*
COc1cccc(OC)c1C(=O)Nc1ccccc1NC(=O)c1c(OC)cccc1OC,-8%,-1%,-3%,/,79µM*
CCC(=O)Nc1ccc(C(=O)CSc2nc3ccccc3[nH]2)cc1,6%,-9%,35%,-1%,?
Cc1cc(C(=O)COC(=O)c2ccc(CO)cc2)c(C)n1CC1COc2ccccc2O1 (configuration not stated),-27%,?,1%,-17%,4µM*
O=C(O)c1ccc(COc2ccc3ccccc3c2/C=C2/NC(=O)N(c3ccccc3)C2=O)cc1,-35%,-36%,8%,-6%,/
CCCOc1cccc(C2C(C(=O)c3cc4ccccc4o3)=C(O)C(=O)N2c2cc(C)on2)c1 (configuration not stated),?,?,-5%[57 µM],/,-2%[0.501 µM]
CCC(C)NC(=O)Nc1ccc(Br)cc1 (configuration not stated),-1%,-13%,40%,7%,-2%
O=C1NC(=Nc2ccccc2)/C(=C/c2ccco2)S1,-29%,50µM*,22%,-18%,11µM*
O=C(CCNS(=O)(=O)c1ccc2c(c1)CCCC(=O)N2)Nc1cccc(Cl)c1,-24%,5%[57.1 µM],-1%,/,-2%[59 µM]
COc1ccc2[nH]c(=O)c(-c3noc(-c4ccccc4)n3)cc2c1,?,50µM*,43%,-10%,?
O=[N+]([O-])c1ccc(S(=O)(=O)NCc2nc3cccnc3n2Cc2ccccc2Cl)cc1,-15%,2%,6%[57 µM],/,24%[59 µM]
CCOC(=O)C1=C(O)C(=O)NC(c2ccccc2)=C(OC2CCCCC2)C1,-19%,-9%,26%,2%,50µM*
COc1ccc(NC(=O)NNC(=O)c2ccc3ccccc3c2O)c(OC)c1,-16%,-13%,38%,/,14%
O=C(O)c1cnn2c1C(=O)N(Cc1cccs1)CC2,?,22µM*,32µM*,/,40µM*
COc1cccc(-c2cc(C(=O)NCc3ccccc3)[nH]n2)c1,-10%,3%,-17%,/,-4%[59 µM]
SMILES,JMJD2A Tudor inh,BAZ2B inh,HP1b chromo inh,L3MBTL1 inh,G9a block
CCN1CCN(Cc2ccc(NC(=O)c3ccc(C)c(NC(=O)C(=O)c4c[nH]c5ccccc45)c3)cc2C(F)(F)F)CC1,40µM*,13µM*,?,-16%,50µM*
COc1ccc(C2NC(=O)C(C#N)=C(S)N2c2cccc(C)c2)cc1OC (configuration not stated),-18%[57.1 µM],-35%,23%,5%,40µM*
O=C1c2cccc(O)c2C(=O)c2c(O)cc(CO)cc21,-19%,/,20%,/,/
Cc1ccc(-c2noc(C3CCCN(C(=O)C4CCCCC4)C3)n2)o1 (configuration not stated),-14%,-6%,17%,/,11µM*
O=C(c1ccccc1)c1c[nH]c(C(=O)NNc2ccccc2)c1,-9%[11.4 µM],-21%,25%,3%,10µM*
Nc1c(Cl)cc2c(c1Oc1ccccc1)C(=O)c1ccccc1C2=O,-34%,?,-14%,/,10µM*
